According to article PMC4336329 (PLoS ONE, 2015):
In all, about 310,000 compounds went through this assay and about 14,000 (4.5%) showed an effect of 50% or more. The effect is printed as a negative number. The entries come from a sample that favours strong results as a whole.

Each compound was assayed against human ether-à-go-go-related gene (hERG) potassium channel (human, UniProt Q12809) (assay: primary screen, population patch clamp on CHO cells stably expressing hERG; higher = less effect of the substance).
Chain of human ether-à-go-go-related gene (hERG) potassium channel (Q12809 whole entry, looked up): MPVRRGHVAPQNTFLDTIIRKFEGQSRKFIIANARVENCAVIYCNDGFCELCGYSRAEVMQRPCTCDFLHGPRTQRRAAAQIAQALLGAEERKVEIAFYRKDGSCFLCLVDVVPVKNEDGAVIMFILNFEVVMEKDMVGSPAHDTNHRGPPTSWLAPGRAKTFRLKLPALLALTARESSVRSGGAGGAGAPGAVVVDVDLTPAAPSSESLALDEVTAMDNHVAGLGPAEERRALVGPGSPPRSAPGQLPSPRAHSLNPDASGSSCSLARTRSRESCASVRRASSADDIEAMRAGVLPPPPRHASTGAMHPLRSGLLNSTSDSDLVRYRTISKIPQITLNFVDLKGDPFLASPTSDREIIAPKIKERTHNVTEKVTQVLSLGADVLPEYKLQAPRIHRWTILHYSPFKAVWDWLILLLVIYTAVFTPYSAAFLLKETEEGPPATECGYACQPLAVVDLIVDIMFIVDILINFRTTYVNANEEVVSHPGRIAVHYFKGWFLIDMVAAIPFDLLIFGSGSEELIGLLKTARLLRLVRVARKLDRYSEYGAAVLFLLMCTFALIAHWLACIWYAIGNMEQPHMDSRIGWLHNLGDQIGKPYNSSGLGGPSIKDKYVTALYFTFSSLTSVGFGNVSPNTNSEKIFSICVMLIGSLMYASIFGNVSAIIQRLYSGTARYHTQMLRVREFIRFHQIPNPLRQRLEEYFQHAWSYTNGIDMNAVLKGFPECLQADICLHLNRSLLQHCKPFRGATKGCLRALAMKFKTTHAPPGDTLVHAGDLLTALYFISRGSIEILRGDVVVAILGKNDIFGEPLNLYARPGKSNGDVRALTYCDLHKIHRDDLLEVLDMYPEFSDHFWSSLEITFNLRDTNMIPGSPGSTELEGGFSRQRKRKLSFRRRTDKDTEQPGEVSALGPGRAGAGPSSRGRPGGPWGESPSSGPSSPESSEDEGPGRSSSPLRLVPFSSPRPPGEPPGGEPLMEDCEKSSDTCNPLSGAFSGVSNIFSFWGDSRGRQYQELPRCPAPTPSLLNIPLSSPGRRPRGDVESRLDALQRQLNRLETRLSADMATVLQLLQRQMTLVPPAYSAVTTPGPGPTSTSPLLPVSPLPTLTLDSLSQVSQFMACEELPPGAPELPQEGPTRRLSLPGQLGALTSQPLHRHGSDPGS
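Also: peak tail current of the secondary pulse compared with the same well before compound.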

Row | SMILES | hERG current change (%, negative = inhibition) at 10uM
1 | COc1cc2c(cc1OC)C(COc1ccc([N+](=O)[O-])cc1)N(C(C)=O)CC2 (stereo not shown) | -77.4%
2 | O=C(c1cccnc1)N1N=C(c2cccs2)CC1c1ccc(F)cc1 (stereo not shown) | -34.7%
3 | O=[N+]([O-])c1ccc(CN2CCN(c3nc4ccccc4s3)CC2)cc1 | -1.07%
4 | COC(=O)c1sccc1NC(=O)c1c(-c2ccccc2)noc1C | -26.5%
5 | OC(CN1CCCCC1)Cn1c2ccccc2c2ccccc21 (stereo not shown) | 3.16%
6 | O=[N+]([O-])c1ccc(CN2CCSCC2)cc1 | 15.5%
7 | CCc1ccc(NC2CC(=O)N(CCc3ccc(OC)c(OC)c3)C2=O)cc1 (stereo not shown) | -13.4%
8 | O=C(COC(=O)c1cccnc1Nc1cccc(C(F)(F)F)c1)NC1CCS(=O)(=O)C1 (stereo not shown) | -16.1%
9 | Cc1ccc(NC(=O)C(C)Sc2nnc(C)n2C2CC2)cc1S(=O)(=O)N1CCOCC1 (stereo not shown) | -13.9%
10 | COc1ccc(NC(=O)CSc2cn[nH]n2)cc1OC | 31.4%
11 | O=C(/C=C/c1ccc(Cl)cc1)NC1CC2CCC1C2 (stereo not shown) | -53.1%
12 | O=C(OCC(=O)N1CCN(C(=O)c2ccco2)CC1)c1cccc(F)c1 | -16.8%
13 | CCCn1c(=O)c(C(=O)NCc2ccncc2)c(O)c2ccccc21 | -63%
14 | CCO[C@@H]1OC(C(=O)NCc2nc3ccccc3[nH]2)=C[C@H](c2ccccc2)[C@H]1CCCO | -25.4%
15 | Cc1[nH][nH]c(=O)c1C(c1cc(Br)ccc1O)c1c(C)[nH][nH]c1=O | 12%
16 | c1ccc(-n2nnc3ccccc32)nc1 | 3.7%
17 | O=C(CCNS(=O)(=O)c1cccs1)NC1CCN(Cc2ccccc2)CC1 | 9.19%
18 | Cc1cccc(C(=O)Oc2cc(C)[nH]c(=O)c2[N+](=O)[O-])c1 | 16.7%
19 | Cn1nc(C(=O)N2CCCC2)c2ccccc2c1=O | 23%
20 | O=C(COc1ccccc1)N(Cc1cc2ccccc2[nH]c1=O)CC1CCCO1 (stereo not shown) | -1.24%
21 | CCn1c(SCc2cccc(C)c2)nnc1-c1ccc(C)cc1 | -63.7%
22 | Cn1nc(-c2ccc(N3CCOCC3)c(NS(=O)(=O)c3ccccc3)c2)c2ccccc2c1=O | -15.6%

Row | SMILES | hERG current change (%, negative = inhibition) at 10uM
23 | CC1C(C#N)=C(N)OC2=C1C(=O)CC(C)(C)C2 (stereo not shown) | 9.35%
24 | CC(C)(CNC(=O)c1ccc(-c2ccccc2Cl)o1)N1CCOCC1 | -39.9%
25 | CC(C)CCN1CCN(Cc2ccc(Oc3ncccn3)cc2)CC1CCO (stereo not shown) | -9.21%
26 | COc1cccc(CC2(CO)CCCN(CC3=Cc4cc(OC)ccc4OC3)C2)c1 (stereo not shown) | -21.5%
27 | CC(C)(C)c1ccc(C(=O)Nc2ccc(O)c3c(=O)cc(-c4cccc(Cl)c4)oc23)cc1 | 17.7%
28 | Cn1c(=O)cc(SCC(=O)NCCCN2CCN(c3ccccc3F)CC2)c2ccccc21 | -55.5%
29 | COc1ccccc1C1CCN(Cc2cccc3ccccc23)CC1 | -13.9%
30 | COc1ccc(N2CCN(C(=O)CCNC(=O)Cn3ccc4ccccc4c3=O)CC2)cc1 | -8.61%
31 | O=C(CCN1C(=O)[C@@H]2Cc3ccccc3CN2C1=O)NCc1ccc(Cl)cc1 | -64.2%
32 | COc1ccc(OC)c(NC(=O)C2CC(=O)N(c3ccc(Br)cc3)C2)c1 (stereo not shown) | -33.6%
33 | O=C(CCCn1c(=S)[nH]c2ccsc2c1=O)NCc1ccco1 | 18.8%
34 | CC(=O)Nc1cccc(NC(=O)CSc2nnc(Cc3cccn3C)n2-c2ccc(C)cc2)c1 | -11.9%
35 | O=C(Nc1nnc(COc2ccc(Cl)cc2)s1)c1cccs1 | -6.91%
36 | COc1cccc(N(CC(=O)NC(C)c2ccccc2)S(C)(=O)=O)c1 (stereo not shown) | 22.3%
37 | O=S(=O)(N/N=C/c1ccc(N2CCOCC2)cc1)c1ccc(Br)cc1 | 15.1%
38 | Cc1nc2ncnn2c(C)c1CCC(=O)N1CCOCC1 | 1.89%
39 | N/C(=N\OC(=O)COc1ccccc1)c1ccc(Cl)cc1 | 2.9%
40 | Cc1cccc(NC(=S)Nc2c(C)n(C)n(-c3ccccc3)c2=O)c1C | -2.23%
41 | C/C(NC(=O)c1ccccc1F)=C1\C(=O)C[C@@H]2[C@H]1C2(C)C | -14.4%
42 | Cc1ccc2cc(C(=O)O)c(C)nc2c1 | 11.6%
43 | COc1ccc(CCC(C)NCC2CCCCC2)cc1 (stereo not shown) | -14.9%
44 | O=C1NC(=O)C(CCc2ccncc2)(CCc2ccncc2)C(=O)N1Cc1ccccc1 | -72.5%

Row | SMILES | hERG current change (%, negative = inhibition) at 10uM
45 | COc1ccc(C(=O)NCCCc2nc3ccccc3n2Cc2ccccc2C)cc1OC | -55.4%
46 | CSc1ccc(CN2CCN(C(C)C)C(CCO)C2)cc1 (stereo not shown) | -24%
47 | Cc1ccccc1OCCC(=O)OCC(=O)N1CCN(S(=O)(=O)c2ccc(Cl)cc2)CC1 | -13.1%
48 | Cc1cc(=O)[nH]c(N/N=C/c2ccc(Br)s2)n1 | -13.9%
49 | CCCNC(=O)c1ccc2c(c1)S(=O)(=O)c1ccccc1C2=O | -10.9%
50 | CC(C)Cc1ccc(CN2CCCC(NC(=O)c3cccc(-n4cnnc4)c3)C2)cc1 (stereo not shown) | -81%
51 | O=C(Nc1ccc(F)cc1F)c1cccn(Cc2ccccc2)c1=O | 13.1%
52 | OCCNCC(O)Cn1c2ccccc2c2ccccc21 (stereo not shown) | 10.2%
53 | O=c1c2c3c(sc2n(CCN2CCOCC2)c(=O)n1Cc1ccco1)CCCCC3 | -44.3%
54 | O=C(CN1CCC(NC(=O)C2CC2)CC1)Nc1ccccc1[N+](=O)[O-] | 22.1%
55 | COc1ccc(CN2CCC(n3nccc3NC(=O)CCCc3ccccc3)CC2)cc1C | -93.3%
56 | CCOc1ccc2[nH]c(=O)c(CN(CCOC)C(=O)N3CCOCC3)cc2c1 | 13.5%
57 | Cc1ccc(S(=O)(=O)c2cc3c(=O)n4ccccc4nc3n(Cc3ccco3)c2=N)cc1 | -11.2%
58 | CCOC(=O)N1CCN(CC(=O)Nc2ccc(F)c(F)c2F)CC1 | 7.7%
59 | CC(C)NC(=O)c1cc2c(-c3ccc(Cl)cc3)nn(C)c2s1 | 4.67%
60 | COc1cc2cc(CN(CCN3CCCC3)C(=O)Nc3ccccc3Cl)c(=O)[nH]c2cc1OC | -6.16%
61 | Cc1c(C(C)C)c(=O)n(-c2ccc(S(=O)(=O)N3CCOCC3)cc2)n1C | 17.4%
62 | CC1=C(C(=O)OC(C)(C)C)C(c2cccs2)NC(=O)N1 (stereo not shown) | -0.0788%
63 | CCN(CC)CCOCCOc1ccccc1F | -3.91%
64 | O=C(Nc1ccc(Cl)cc1)C1CCCN1C(=O)NCc1ccccc1 (stereo not shown) | 10.2%
65 | Cc1nc(COc2ccc(C(=O)NCc3ccccc3CN3CCCCC3)cc2)cs1 | -52.5%
66 | O=C(c1cccc(Cl)c1)N1CCC(c2nc3ccccc3[nH]2)CC1 | -38.2%

Row | SMILES | hERG current change (%, negative = inhibition) at 10uM
67 | Cc1c(CN2CCN(CC(C)(C)C)C(CCO)C2)[nH]c2ccccc12 (stereo not shown) | 12.2%
68 | O=C(NCC1CCCO1)NC1(C(F)(F)F)Oc2ccccc2O1 (stereo not shown) | 1.63%
69 | CC(=O)c1cc(CN2CCN(CC=C(C)C)C(CCO)C2)cs1 (stereo not shown) | 16.3%
70 | Cc1ccn2c(=O)c(NC(=O)COc3ccccc3)c(C)nc2c1 | -56.9%
71 | CCN(CC)CCNC(=O)CSc1c2c(nc3cc(Cl)ccc13)CCCC2 | -64.1%
72 | CCOCCCNC(=O)C(c1ccccc1)N(Cc1cccs1)C(=O)c1ccccc1O (stereo not shown) | 14.3%
73 | CCC(C)c1ccccc1NC(=O)C(C)NCCN(C)C.O=C(O)C(=O)O (stereo not shown) | 10.3%
74 | O=C(c1ccc(Cl)c(S(=O)(=O)N2CCCCCC2)c1)N1CCN(c2ccccn2)CC1 | -63.6%
75 | CN(c1ccccc1)S(=O)(=O)c1cccc(NC(=O)CN2CCCc3ccccc32)c1 | -2.81%
76 | CCOc1cc(C(=O)Nc2ccc(S(=O)(=O)Nc3cc(C)on3)cc2)cc(OCC)c1OCC | -0.904%
77 | COc1ccc(-c2cc(C(=O)OCC(=O)N3CCCC3)c3ccccc3n2)cc1 | -19.1%
78 | Cc1cc(OC(=O)c2cccc(Cl)c2)c([N+](=O)[O-])c(=O)[nH]1 | 19.9%
79 | O=C(CCn1cccn1)N1CCCC(N2CCN(c3cccc(Cl)c3)CC2)C1 (stereo not shown) | -54.1%
80 | CC1(C)CC2CC(C)(CN2C(=O)COC(=O)Cn2[nH]c(=O)c3ccccc3c2=O)C1 (stereo not shown) | 2.26%
81 | CCN1CCN(C(CNS(=O)(=O)c2ccc(Br)cc2)c2cccnc2)CC1 (stereo not shown) | -65.8%
82 | O=S(=O)(Nc1ccccc1N1CCOCC1)c1ccc(F)c(Cl)c1 | -18.6%
83 | COc1ccc(NC(=O)Nc2nnc(-c3ccccc3SCc3ccccc3)s2)cc1 | 13.6%
84 | O=C(C1CCN(S(=O)(=O)c2ccccc2)CC1)N1CCN(Cc2ccc3c(c2)OCO3)CC1 | -28.9%
85 | COc1ccc(C2c3c(ccc4ccccc34)Oc3ncn4nc(-c5ccco5)nc4c32)cc1OC (stereo not shown) | -13.4%
86 | COc1ccc(OC)c(S(=O)(=O)N2CCC(C(=O)N3CCCC3)CC2)c1 | 7.71%
87 | O=C(CN(Cc1ccc(F)cc1)C(=O)c1csnn1)NCc1ccc2c(c1)OCO2 | -64.5%
88 | Cc1oc2c(Cl)c(Cl)c(O)c(CN(C)C)c2c1C(=O)c1ccc(Cl)cc1 | -1.39%
